Assay results: PubChem BioAssay AID1159580 (chemical genetic matrix, 2015)
Where “and” joins values, the source holds several entries; their conditions need not be identical. Identical values can stand only once. Hit rate of the full screen: of about 5,500 compounds, about 2,000 (36%) were called active. Not shown: some 18% with an inconclusive outcome. No stated cut-off is given here; in the data, active means normalized growth mostly below about 0.91 (no sharp cut-off); inconclusive means no clear call, values can overlap the other calls; inactive means mostly above about 0.92. The list shows a part of the results.

Experiment: chemical genetic growth profiling, strain panel (AID 1159580);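 further: tested at 20 µM; growth read once vehicle control cultures reached saturation at 30 °C; 1 = growth at the plate median or of vehicle wells; lower values mean less growth of the strain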
Details: S. cerevisiae deletion strains, growth OD

Measured: normalized growth

CNc1ccccc1C(=O)N1CCc2c([nH]c3ccccc23)C1=O
inactive: locus YAL021C, strain ccr4, active compounds read low 0.962 | locus YAL026C, strain drs2, active compounds read low 1 | locus YAL030W, strain snc1, active compounds read low 0.995 | locus YBL061C, strain skt5, active compounds read low 1 | locus YBR009C, strain hhf1, active compounds read low 0.981 | locus YBR021W, strain FUR4, active compounds read low 0.954 | locus YBR023C, strain chs3, active compounds read low 1 | locus YBR171W, strain sec66, active compounds read low 0.991 | locus YBR229C, strain ROT2, active compounds read low 1.01 | locus YBR231C, strain swc5, active compounds read low 0.996 | locus YBR279W, strain paf1, active compounds read low 0.992 | locus YCL011C, strain gbp2, active compounds read low 0.983 | locus YCL016C, strain dcc1, active compounds read low 0.981 | locus YCL029C, strain bik1, active compounds read low 0.996 | locus YCL069W, strain vba3, active compounds read low 0.987 | locus YCR088W, strain abp1, active compounds read low 1 | locus YDL005C, strain med2, active compounds read low 0.997 | locus YDL035C, strain GPR1, active compounds read low 0.995 | locus YDL040C, strain nat1, active compounds read low 0.99 | locus YDL074C, strain BRE1, active compounds read low 0.976 | locus YDL101C, strain DUN1, active compounds read low 1.02 | locus YDL185W, strain tfp1, active compounds read low 0.996 | locus YDL192W, strain arf1, active compounds read low 0.975 | locus YDR001C, strain nth1, active compounds read low 0.98 | locus YDR069C, strain doa4, active compounds read low 0.966 | locus YDR101C, strain arx1, active compounds read low 0.964 | locus YDR137W, strain rgp1, active compounds read low 0.991 | locus YDR159W, strain sac3, active compounds read low 1.03 | locus YDR162C, strain NBP2, active compounds read low 1.01 | locus YDR195W, strain ref2 1.01 | locus YDR297W, strain sur2, active compounds read low 1 | locus YDR318W, strain mcm21, active compounds read low 0.997 | locus YDR334W, strain swr1, active compounds read low 0.991 | locus YDR335W, strain msn5, active compounds read low 0.996 | locus YDR388W, active compounds read low 0.979 | locus YDR392W, strain spt3, active compounds read low 0.908 | locus YDR502C, strain sam2, active compounds read low 0.967 | locus YEL003W, strain gim4, active compounds read low 0.987 | locus YEL037C, strain rad23, active compounds read low 0.992 | locus YEL061C, strain CIN8 (second series), active compounds read low 0.989 | locus YEL061C, strain CIN8, active compounds read low 1.01 | locus YER015W, strain faa2, active compounds read low 0.992 | locus YER016W, strain bim1, active compounds read low 0.985 | locus YER110C, active compounds read low 0.986 | locus YER111C, strain swi4, active compounds read low 1 | locus YER155C, strain BEM2 (second series), active compounds read low 1.01 | locus YER155C, strain BEM2, active compounds read low 0.997 | locus YER167W, strain BCK2, active compounds read low 1 | locus YFR010W, strain ubp6, active compounds read low 0.965 | locus YGL078C, strain dbp3, active compounds read low 0.971 | locus YGL086W, strain mad1, active compounds read low 0.964 | locus YGL167C, strain pmr1, active compounds read low 0.98 | locus YGL173C, strain kem1, active compounds read low 0.997 | locus YGL227W, strain vid30, active compounds read low 1 | locus YGL240W, strain doc1, active compounds read low 1 | locus YGL248W, strain PDE1, active compounds read low 1.02 | locus YGL253W, strain hxk2, active compounds read low 0.989 | locus YGR078C, strain PAC10, active compounds read low 1.01 | locus YGR135W, strain pre9, active compounds read low 1 | locus YGR229C, strain SMI1, active compounds read low 1 | locus YGR252W, strain gcn5, active compounds read low 0.924 | locus YHR013C, strain ard1, active compounds read low 0.958 | locus YHR027C, strain rpn1, active compounds read low 0.991 | locus YHR030C, strain SLT2, active compounds read low 1.01 and 0.995 | locus YHR079C, strain IRE1 (second series), active compounds read low 0.981 | locus YHR079C, strain IRE1, active compounds read low 0.986 | locus YHR094C, strain hxt1, active compounds read low 0.984 | locus YHR129C, strain ARP1, active compounds read low 1.01 | locus YHR142W, strain chs7, active compounds read low 0.975 | locus YHR200W, strain rpn10, active compounds read low 0.987 | locus YIL066C, strain RNR3, active compounds read low 1.01 | locus YIL073C, strain SPO22, active compounds read low 0.957 | locus YIL125W, strain kgd1, active compounds read low 0.968 | locus YIR030C, strain dcg1, active compounds read low 0.975 | locus YJL092W, strain hpr5, active compounds read low 0.991 | locus YJL095W, strain BCK1 (second series), active compounds read low 1.01 | locus YJL095W, strain BCK1, active compounds read low 1.01 and 1.06 | locus YJL115W, strain asf1, active compounds read low 0.976 | locus YJL129C, strain trk1, active compounds read low 0.982 | locus YJL134W, strain LCB3, active compounds read low 1.01 | locus YJL154C, strain vps35, active compounds read low 0.989 | locus YJL164C, strain tpk1, active compounds read low 0.963 | locus YJL166W, strain qcr8, active compounds read low 0.992 | locus YJL168C, strain set2, active compounds read low 0.989 | locus YJL187C, strain SWE1 (second series), active compounds read low 1 | locus YJL187C, strain SWE1, active compounds read low 0.981 | locus YJR043C, strain POL32, active compounds read low 0.986 | locus YJR066W, strain TOR1, active compounds read low 0.94 | locus YJR075W, strain HOC1, active compounds read low 1 | locus YKL009W, strain mrt4, active compounds read low 0.949 | locus YKL068W, active compounds read low 1 | locus YKL085W, strain MDH1 (second series), active compounds read low 0.994 | locus YKL085W, strain MDH1, active compounds read low 0.994 | locus YKL160W, strain elf1, active compounds read low 0.973 | locus YKR001C, strain vps1, active compounds read low 0.941 | locus YKR026C, strain gcn3, active compounds read low 1.01 | locus YKR091W, strain srl3, active compounds read low 0.989 | locus YLL001W, strain dnm1, active compounds read low 0.982 | locus YLL026W, active compounds read low 1 | locus YLL041C, strain sdh2, active compounds read low 1 | locus YLR027C, strain aat2, active compounds read low 0.995 | locus YLR039C, strain RIC1, active compounds read low 0.812 | locus YLR058C, strain SHM2, active compounds read low 1.01 | locus YLR102C, strain apc9, active compounds read low 0.977 | locus YLR113W, strain HOG1, active compounds read low 1.1 | locus YLR221C, strain rsa3, active compounds read low 1.01 | locus YLR258W, strain gsy2, active compounds read low 0.993 | locus YLR262C, strain YPT6 (second series), active compounds read low 0.975 | locus YLR262C, strain YPT6, active compounds read low 0.823 | locus YLR268W, strain sec22, active compounds read low 0.954 | locus YLR320W, strain mms22, active compounds read low 1 | locus YLR330W, strain CHS5, active compounds read low 1.01 | locus YLR342W, strain FKS1 (second series), active compounds read low 0.998 | locus YLR342W, strain FKS1, active compounds read low 0.991 | locus YLR357W, strain rsc2, active compounds read low 0.973 | locus YLR370C, strain arc18, active compounds read low 0.998 | locus YLR371W, strain rom2, active compounds read low 0.986 | locus YLR384C, strain iki3, active compounds read low 1.02 | locus YLR418C, strain cdc73, active compounds read low 0.917 | locus YML016C, strain PPZ1, active compounds read low 1.02 | locus YML032C, strain rad52, active compounds read low 0.989 | locus YML120C, strain ndi1, active compounds read low 0.983 | locus YML124C, strain tub3, active compounds read low 0.985 | locus YMR058W, strain fet3, active compounds read low 0.994 | locus YMR078C, strain ctf18, active compounds read low 0.986 | locus YMR125W, strain sto1, active compounds read low 0.965 | locus YMR129W, active compounds read low 0.988 | locus YMR205C, strain PFK2, active compounds read low 0.984 | locus YMR223W, strain ubp8, active compounds read low 1 | locus YMR231W, strain pep5, active compounds read low 0.999 | locus YMR263W, strain SAP30, active compounds read low 1.01 | locus YMR307W, strain GAS1, active compounds read low 0.949 | locus YNL067W, strain RPL9B, active compounds read low 1.01 | locus YNL071W, strain lat1, active compounds read low 0.993 | locus YNL153C, strain GIM3, active compounds read low 1.01 | locus YNL183C, strain NPR1, active compounds read low 1.01 | locus YNL209W, strain ssb2, active compounds read low 0.985 | locus YNL233W, strain BNI4, active compounds read low 0.996 | locus YNL248C, strain rpa49, active compounds read low 0.986 | locus YNL250W, strain rad50, active compounds read low 1 | locus YNL271C, strain bni1, active compounds read low 0.989 | locus YNL298W, strain CLA4, active compounds read low 0.977 | locus YNL307C, strain MCK1, active compounds read low 0.985 | locus YNL322C, strain KRE1 (second series), active compounds read low 1 | locus YNL322C, strain KRE1, active compounds read low 1.01 | locus YNR049C, strain mso1, active compounds read low 0.989 | locus YNR052C, strain pop2, active compounds read low 1.02 | locus YOL006C, strain TOP1, active compounds read low 0.974 | locus YOL012C, strain htz1 0.736 | locus YOL147C, strain pex11, active compounds read low 0.979 | locus YOR001W, strain rrp6, active compounds read low 1.01 | locus YOR061W, strain CKA2, active compounds read low 1.01 | locus YOR069W, strain VPS5, active compounds read low 1.01 | locus YOR070C, strain gyp1, active compounds read low 0.985 | locus YOR080W, strain dia2, active compounds read low 1 | locus YOR083W, strain WHI5, active compounds read low 0.967 | locus YOR106W, strain vam3, active compounds read low 0.924 | locus YOR136W, strain idh2, active compounds read low 0.974 | locus YOR144C, strain elg1, active compounds read low 0.979 | locus YOR184W, strain ser1, active compounds read low 0.979 | locus YOR231W, strain MKK1, active compounds read low 1.01 | locus YOR265W, strain rbl2, active compounds read low 1 | locus YOR270C, strain vph1, active compounds read low 0.979 | locus YOR290C, strain snf2, active compounds read low 0.944 | locus YOR316C, strain cot1, active compounds read low 0.982 | locus YPL051W, strain arl3, active compounds read low 0.982 | locus YPL055C, strain LGE1, active compounds read low 0.991 | locus YPL078C, strain atp4, active compounds read low 0.973 | locus YPL106C, strain sse1, active compounds read low 0.997 | locus YPL240C, strain hsp82, active compounds read low 0.986 | locus YPL241C, strain CIN2, active compounds read low 1 | locus YPL256C, strain CLN2, active compounds read low 1 | locus YPR119W, strain clb2, active compounds read low 0.978 | locus YPR141C, strain kar3, active compounds read low 0.994 | locus YPR163C, strain tif3, active compounds read low 0.99 | locus YPR167C, strain met16, active compounds read low 0.989 | strain wtn01, active compounds read low 0.961
